# According to PubChem BioAssay:
# Several values for one entry are separate records, joined by “and”; a condition that tells them apart may be missing. Equal entries are not always repeated. Activity calls are given as the source filed them. Unless noted, the rule behind the calls is not given here.
# Experiments:
# [1] = P. berghei load reduction in hepatocytes – cell-based, HepG2, luciferase luminescence, HepG2 viability, primary screen (AID 624349; in the data active = parasite load remaining mostly below about 12%, no sharp cut-off; inactive = mostly above about 10%;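 note: 100% = mean of DMSO negative control wells on the same plate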); conditions: P. berghei liver stage in HepG2, luciferase luminescence, concentration not given here; parasite load remaining: stronger effect = lower value; viability: measured here: HepG2 viability without parasites
# [2] = tested on: Hepatitis C virus NS3 helicase; assay: blockers of NS3h binding to ssDNA – biochemical, fluorescence polarization, LOPAC1280 library, primary screen (AID 687035; in the data active = inhibition above about 37%); conditions: Purified HCV NS3 helicase, Cy5-dT15 ssDNA binding fluorescence polarization; stronger effect = higher value; concentration not given here
# [3] = compounds altering Cy5-DNA-NS3h complex signal – biochemical, LOPAC1280, artefact control for HCV NS3 helicase inhibitor project (AID 687037); conditions: Cy5-DNA-NS3h complex fluorescence interference counterscreen
# [4] = signal quenchers or enhancers, Cy5 substrate/SSB – biochemical, NIH Clinical Collection, E. coli SSB, artefact control for HCV NS3 helicase inhibitor project (AID 743268); conditions: Cy5-oligo bound E. coli SSB, fluorescence interference
# [5] = tested on: Hepatitis C virus NS3 helicase; assay: blockers of NS3h binding to DNA – biochemical, fluorescence polarization, NIH Clinical Collection, primary screen (AID 743270); conditions: NS3 helicase binding to Cy5-dT15 DNA, stronger effect = higher value, concentration not given here
# [6] = target: Single-stranded DNA-binding protein (Escherichia coli (strain K12)) (UniProt P0AGE0); assay: SSB-ssDNA binding inhibitors – biochemical, fluorescence polarization, NIH Clinical Collection, counter-screen for HCV NS3 helicase inhibitor project (AID 743271; in the data active = inhibition above about 28%); conditions: E. coli SSB-DNA binding, stronger effect = higher value, concentration not given here
# [7] = compounds distorting NS3 helicase fluorescence signal – biochemical, NIH Clinical Collection, artefact control for HCV NS3 helicase inhibitor project (AID 743272); conditions: fluorescence interference counterscreen, HCV NS3 helicase assay; stronger effect = lower value;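 note: HCV NS3 helicase with a Cy5 labelled single stranded DNA probe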
# [8] = tested on: Neuropilin-2 / VEGF-C interaction (human); assay: small molecules blocking Neuropilin-2/VEGF-C interaction – biochemical, microplate binding format, z-score (AID 743281); conditions: microplate NRP2/VEGF-C binding assay; stronger effect = lower value
# [9] = Wnt pathway potentiators raising nuclear beta-catenin – imaging, WNT3A-conditioned medium, mouse C2C12, NPC library, primary screen (AID 1117326; in the data active = nuclear beta-catenin stimulation mostly above about 4.2%, no sharp cut-off; inactive = mostly below about 10%); conditions: stronger effect = higher value
# [10] = stimulators of insulin release from INS-1E, primary screen, cell-based, 5 mM glucose, NPC library (AID 1117329;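 active = compound raises insulin release from rat beta cells at 5 mM glucose, no numeric limit stated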); conditions: rat INS-1E insulin secretion, at 10 µM, stronger effect = higher value
# [11] = growth inhibition of GSK3B-pretreated HCT116 cells – cell-based, CellTiter-Glo, 0.2 to 20 µM (AID 1117336;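 active = compounds lowering colon cancer cell viability after pretreatment blocking the GSK3B kinase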); conditions: HCT116 viability after GSK3B inhibitor, at 20 µM, stronger effect = higher value
# [12] = inhibition of endothelial tube formation, primary screen, imaging, VEGF stimulated, CD31 staining, tube area, NPC library (AID 1117340;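 active = compound that reduces growth-factor-driven endothelial tube area in a mixed cell culture, no cutoff stated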); conditions: VEGF-stimulated ADSC/ECFC co-culture, at 10 µM, stronger effect = higher value
# [13] = GLP1 release stimulators, primary, NCI-H716, NPC library (AID 1117341;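 active = compound raises GLP1 secretion from the human gut endocrine cells, with no numeric limit stated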); conditions: NCI-H716 cells, at 10 µM, stronger effect = higher value
# [14] = HCT116 colon cancer cell growth inhibition, primary screen, CellTiter-Glo luminescence, NPC library (AID 1117342;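 active = compounds that lower survival of HCT116 colon cancer cells in the luminescence readout, no numeric limit stated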); conditions: at 20 µM (top of the series)
# [15] = reduced SW480 viability measured with CellTiter-Glo, NPC library, primary (AID 1117343;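 active = compounds that lower viability of the colon cancer cells in the luminescence readout, with no numeric limit stated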); conditions: CellTiter-Glo luminescence; at 20 µM (top of the series)
# [16] = NPC library primary testing for decreased DLD-1 cell viability via CellTiter-Glo (AID 1117346;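 active = compounds that lower survival of DLD-1 colon cancer cells in the luminescence readout, no cutoff given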); conditions: DLD-1 viability, CellTiter-Glo luminescence; at 20 µM (top of the series)
SMILES,parasite load remaining [1],viability [1],inhibition [2],fluorescence ratio (interference) [3],fluorescence ratio [4],inhibition [5],inhibition [6],fluorescence ratio [7],z-score [8],nuclear beta-catenin stimulation ([9]; at 10 µM),"nuclear beta-catenin stimulation ([9]; stimulation, at 2 µM) [%]",insulin secretion stimulation [10],viability decrease [11],tube area decrease [12],GLP1 secretion stimulation [13],inhibition of viability [14],viability decrease (inhibition) [15],viability decrease (inhibition) [16],outcome [8]
CCN1CCC[C@H]1CNC(=O)c1cc(S(N)(=O)=O)ccc1OC,118% (inactive) and 67.6% (inactive),78.9% and 220%,-1% (inactive),1 (inactive),1.03 (inactive),0.4% (inactive),6.06% (inactive),0.97 (inactive),-0.132 (inactive),-1.5% (inactive),0.2,1% (inactive),-4.3% (inactive),10.5% (inactive),-3% (inactive),-5.3% (inactive),-4.8% (inactive),-5.7% (inactive),–
CN(C)CCCSc1ccccc1NC(=O)/C=C/c1ccccc1,53.7% (inactive) and 10.2% (inactive),56.6% and 65.5%,–,–,0.99 (inactive),0.4% (inactive),-2.41% (inactive),0.97 (inactive),-0.209 (inactive),1.7% (inactive),1.1,9.9% (inactive),-78.5% (inactive),23.1% (inactive),3.9% (inactive),25.5% (inactive),5.3% (inactive),-18% (inactive),–
CCN1CCC[C@H]1CNC(=O)c1c(O)c(Cl)cc(Cl)c1OC,132% (inactive) and 60.7% (inactive),135% and 99%,-2% (inactive),1 (inactive),0.94 (inactive),1.19% (inactive),7.6% (inactive),0.77 (active),-0.335 (inactive),0.6% (inactive),3.4,-0.9% (inactive),-21% (inactive),-4.8% (inactive),2.2% (inactive),9.13% (inactive),-26.4% (inactive),-11.6% (inactive),–
C#C[C@]1(O)CC[C@H]2[C@@H]3CCc4cc(OC)ccc4[C@H]3CC[C@@]21C,48% (inactive) and 32.2% (inactive),96.9% and 76.9%,–,–,1 (inactive),3.56% (inactive),1.44% (inactive),1 (inactive),–,3.3% (inactive),0.6,0.5% (inactive),1.9% (inactive),10.3% (inactive),16.1% (inactive),45% (inactive),110% (active),26.6% (inactive),–
C[C@@H]1C[C@H]2[C@@H]3CCC4=CC(=O)C=C[C@]4(C)[C@@]3(F)[C@@H](O)C[C@]2(C)[C@H]1C(=O)CO,74.3% (inactive),70.8%,–,–,0.96 (inactive),-1.97% (inactive),-1.97% (inactive),0.92 (inactive),–,-1.6% (inactive),0.6,7.5% (inactive),-14.3% (inactive),6.7% (inactive),-0.7% (inactive),9.7% (inactive),3.5% (inactive),-5% (inactive),–
C[C@@H]1C[C@H]2[C@@H]3C[C@H](F)C4=CC(=O)C(Cl)=C[C@]4(C)[C@@]3(F)[C@@H](O)C[C@]2(C)[C@@]1(O)C(=O)CO,117% (inactive),79.4%,–,–,1 (inactive),6.73% (inactive),7.6% (inactive),0.96 (inactive),–,1.5% (inactive),1.3,-0.6% (inactive),6.2% (inactive),-1.8% (inactive),4.6% (inactive),33.1% (inactive),12% (inactive),8.3% (inactive),–
CC(C(=O)O)c1ccc(CC2CCCC2=O)cc1 (centres undefined),108% (inactive),79.1%,-4% (inactive),1 (inactive),1.12 (inactive),5.94% (inactive),4.52% (inactive),1.09 (inactive),-0.224 (inactive),-1.5% (inactive),-0.2,-1.3% (inactive),9.37% (inactive),-7.8% (inactive),0.4% (inactive),10.8% (inactive),37.6% (inactive),5.13% (inactive),–
Cc1[nH]c(=O)c(C#N)cc1-c1ccncc1,79.2% (inactive) and 78.4% (inactive) and 15.3% (inactive),69% and 68.9% and 65.5%,-3% (inactive),1 (inactive),1.05 (inactive),-4.36% (inactive),-3.18% (inactive),1.02 (inactive),0.188 (inactive),0.1% (inactive),0.4,0.8% (inactive),-19.7% (inactive),4% (inactive),0% (inactive),16.6% (inactive),-4.9% (inactive),-6.1% (inactive),–
COc1ccc(C2CNC(=O)C2)cc1OC1CCCC1 (centres undefined),73.2% (inactive) and 98.7% (inactive) and 48.7% (inactive),91.9% and 79% and 67.5%,-7% (inactive),1 (inactive),1.03 (inactive),2.77% (inactive),-0.1% (inactive),0.98 (inactive),0.503 (inactive),-0.2% (inactive),-0.4,0.8% (inactive),23.9% (inactive),1.1% (inactive),4.4% (inactive),13.6% (inactive),88.4% (active),29.1% (inactive),–
CC1(C)O[C@@H]2C[C@H]3[C@@H]4C[C@H](F)C5=CC(=O)C=C[C@]5(C)[C@@]4(F)[C@@H](O)C[C@]3(C)[C@]2(C(=O)CO)O1,46.3% (inactive) and 25.1% (inactive),96.3% and 68%,–,–,1 (inactive),-1.36% (inactive),0.29% (inactive),0.97 (inactive),–,-1.6% (inactive),2,0.7% (inactive),-12.2% (inactive),14.7% (inactive),-0.6% (inactive),19.8% (inactive),1.8% (active),24.1% (inactive),–
CCOC(=O)OC(C)OC1=C(C(=O)Nc2ccccn2)N(C)S(=O)(=O)c2ccccc21 (centres undefined),75.6% (inactive) and 16.2% (inactive),78.8% and 73%,–,–,0.97 (inactive),-2.84% (inactive),-0.39% (inactive),0.96 (inactive),-0.884 (inactive),0.7% (inactive),-0.8,0.55% (inactive),5.8% (inactive),-1.1% (inactive),1% (inactive),8.6% (inactive),-18.8% (inactive),-0.2% (inactive),–
CCCN1CCCC[C@H]1C(=O)Nc1c(C)cccc1C,68.8% (inactive),69.6%,–,–,0.98 (inactive),-5.46% (inactive),-2.76% (inactive),0.92 (inactive),0.543 (inactive),0.3% (inactive),-1.3,31% (active),-8% (inactive),-2.1% (inactive),3.3% (inactive),3.1% (inactive),-17% (inactive),6.9% (inactive),–
CC1(C)S[C@@H]2[C@H](N=CN3CCCCCC3)C(=O)N2[C@H]1C(=O)O,101% (inactive),79.6%,–,–,1.06 (inactive),-1.98% (inactive),-4.72% (inactive),1.04 (inactive),-0.418 (inactive),0.4% (inactive),0.8,-1.6% (inactive),-5.75% (inactive),4.4% (inactive),-0.7% (inactive),15.1% (inactive),-20.4% (inactive),-12.8% (inactive),–
CN1CCN(c2c(F)cc3c(=O)c(C(=O)O)cn4c3c2SCC4)CC1,99.2% (inactive) and 24.3% (inactive),91.2% and 66%,–,–,1.04 (inactive),-4.36% (inactive),-3.18% (inactive),0.99 (inactive),–,1.2% (inactive),-0.2,0.05% (inactive),19.8% (inactive),-3.6% (inactive),1.6% (inactive),7.2% (inactive),-18.1% (inactive),0.6% (inactive),inactive
CNCCCCOc1ccccc1Cc1ccccc1,22.1% (inactive),54.6%,–,–,1 (inactive),-4.36% (inactive),-0.87% (inactive),0.96 (inactive),-0.524 (inactive),1.7% (inactive),1.6,19.5% (inactive),82.8% (active),41% (active),7.5% (inactive),95.4% (active),85.7% (active),50.3% (active),–
CNS(=O)(=O)Cc1ccc2[nH]cc(CCN(C)C)c2c1,108% (inactive) and 29.1% (inactive),93.1% and 65.5%,–,–,1.05 (inactive),5.94% (inactive),6.06% (inactive),1.03 (inactive),0.0332 (inactive),0.9% (inactive),0.4,0.3% (inactive),-2.3% (inactive),15.1% (inactive),1.4% (inactive),-2.93% (inactive),66.2% (active),-3.8% (inactive),–
CCc1nn(CCCN2CCN(c3cccc(Cl)c3)CC2)c(=O)n1CCOc1ccccc1,9.1% (inactive) and 13.5% (inactive),58.6% and 64.5%,–,–,0.98 (inactive),-1.19% (inactive),3.75% (inactive),0.99 (inactive),0.854 (inactive),-1% (inactive),3,-1.1% (inactive),67.2% (active),30.7% (inactive),-2.9% (inactive),85.7% (active),91.5% (active),81.3% (active),–
COc1cc(C(=O)NS(=O)(=O)c2ccccc2C)ccc1Cc1cn(C)c2ccc(NC(=O)OC3CCCC3)cc12,103% (inactive) and 39.6% (inactive),73.8% and 104%,–,–,0.99 (inactive),16.2% (active),25.3% (inactive),1.03 (inactive),-5.32 (active),0.1% (inactive),0.4,3.85% (inactive),106% (active),44.5% (active),19.5% (inactive),106% (active),120% (active),98.2% (active),–
